# Test results published in the supplement of paper PMC6555819.
# Tests used:
# Test in all cases: PBM binding z-score (relative to random genomic background probes); higher = stronger binding; sequences stand for … in GC…GCGATTGACAGCGTAGAATGAAGG
# [1] = test system: FXR:RXRa (NR concentration 270 nM, RXRa partner concentration 90 nM)
# Outline: (§1)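 Antibodies against each partner of ligand-free nuclear receptor dimers (one per run) detected binding on custom Agilent 4×180K protein-binding microarrays after 1 h incubation. The double-stranded probes had 34-nt variable regions carrying direct-repeat seeds, single-nucleotide variants, half-site ablations and random human genomic background sequences. Binding z-scores, from regression-normalized fluorescence, use the random background probes as reference.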
# [2] = test system: LXRa:RXRa (NR concentration 270 nM, RXRa partner concentration 90 nM)
# Outline: as §1
# [3] = test system: LXRa homodimer (NR concentration 270 nM)
# Outline: as §1
# [4] = test system: LXRb:RXRa (NR concentration 270 nM, RXRa partner concentration 90 nM)
# Outline: as §1
# [5] = test system: LXRb homodimer (NR concentration 270 nM)
# Outline: as §1
# [6] = test system: PPARa:RXRa (NR concentration 270 nM, RXRa partner concentration 90 nM)
# Outline: as §1
# [7] = test system: PPARg:RXRa (NR concentration 180 nM, RXRa partner concentration 90 nM)
# Outline: as §1
# [8] = test system: PPARg:RXRa 270nM:90nM, anti-RXR (NR concentration 270 nM, RXRa partner concentration 90 nM)
# Outline: as §1
# [9] = test system: PPARg:RXRa 30nM:10nM, anti-RXR (NR concentration 30 nM, RXRa partner concentration 10 nM)
# Outline: as §1
# [10] = test system: PPARg:RXRa 90nM:30nM, anti-RXR (NR concentration 90 nM, RXRa partner concentration 30 nM)
# Outline: as §1
# [11] = test system: PPARg:RXRa DBDmut IVT, anti-RXR (DBD mutation: RXRa K156A/R161A, NR concentration 270 nM, RXRa partner concentration 90 nM)
# Outline: as §1
# [12] = test system: PPARg:RXRa IVT, anti-PPARg (NR concentration 270 nM, RXRa partner concentration 90 nM)
# Outline: as §1
# [13] = test system: PPARg DBDmut:RXRa IVT, anti-PPARg (DBD mutation: PPARg1 K132A/R137A, NR concentration 270 nM, RXRa partner concentration 90 nM)
# Outline: as §1
# [14] = test system: PPARg DBDmut IVT, anti-PPARg (DBD mutation: PPARg1 K132A/R137A, NR concentration 270 nM)
# Outline: as §1
# [15] = test system: PPARg homodimer (NR concentration 180 nM)
# Outline: as §1
# [16] = test system: PXR:RXRa (NR concentration 270 nM, RXRa partner concentration 90 nM)
# Outline: as §1
# [17] = test system: PXR homodimer (NR concentration 270 nM)
# Outline: as §1
# [18] = test system: RARa:RXR (NR concentration 270 nM, RXRa partner concentration 90 nM)
# Outline: as §1
# [19] = test system: RARa homodimer (NR concentration 270 nM)
# Outline: as §1
# [20] = test system: RARb:RXRa (NR concentration 270 nM, RXRa partner concentration 90 nM)
# Outline: as §1
Sequence,PBM binding z-score [1],PBM binding z-score [2],PBM binding z-score [3],PBM binding z-score [4],PBM binding z-score [5],PBM binding z-score [6],PBM binding z-score [7],PBM binding z-score [8],PBM binding z-score [9],PBM binding z-score [10],PBM binding z-score [11],PBM binding z-score [12],PBM binding z-score [13],PBM binding z-score [14],PBM binding z-score [15],PBM binding z-score [16],PBM binding z-score [17],PBM binding z-score [18],PBM binding z-score [19],PBM binding z-score [20]
CCAGACAGGTGAAAGGTAATTCAGTCTGGTACGC,0.605,0.764,-0.068,0.645,-0.433,3.29,5.24,5.83,4.2,5.95,2.07,2.63,-0.0152,-0.567,1.43,0.676,-0.138,1.49,0.566,0.958
CCTACTGGGCCTTTCAGAGGTCATTGATCATATG,2.73,4.97,8.02,3.71,0.477,3.35,0.785,2.22,0.333,1.2,2.39,2.44,-0.307,0.081,2.46,4.68,2.5,4.52,1.01,2.8
CCTAGCAGGCCAGGGACACTCAAGCATTTCGCTT,-0.315,-0.301,-0.372,-0.68,-0.928,-0.453,0.0348,-0.505,-0.943,-0.701,0.0615,-0.258,-0.983,-1.15,-0.379,-0.644,-0.46,-0.225,-0.182,0.347
GCTAGTTGGTCAGTAGAAGGTCACACACCGGTCG,1.88,2.35,2.32,2.24,0.231,2.69,1.13,2.23,0.306,1.54,1.12,2.07,-0.208,0.144,2.88,3.18,1.11,3.73,0.845,3.19
TCTCGGACGACACGAAAGGTCAGAGCTCGACATC,2.91,3.74,2.39,3.3,0.313,3.69,1.12,2.86,2.84,2.66,1.5,1.09,-0.234,0.0466,3.29,3.8,0.286,4.66,2.43,3.86
CCTACTGGCCCATTCAGAGGTCATTGATCATATG,2.81,4.4,6.69,3.76,0.83,3.28,0.571,1.44,0.377,1.09,-0.184,0.996,-0.258,-0.298,2.98,4.67,2.7,4.14,1.58,2.81
TCTAGCAGGCCAGAGGGTCACGCAAGAGGTACGG,1.68,1.54,-0.618,1.93,-1.47,3.24,2.4,2.99,1.96,2.57,0.77,1.31,-0.82,-1.03,0.618,2.62,-0.51,3.55,-0.463,2.84
TAGCCAAGGTCATGCGGGCCAGTATAGTGTCGGC,7.03,4.97,1.17,3.87,0.499,5.58,4.64,4.84,1.61,3.73,1.6,3.47,1.13,0.504,1.92,4.35,1.1,4.48,0.0818,5.09
CCTATTAGTTGACCATAAGGGCAAGCGAAGCTCG,0.766,0.114,0.254,0.218,0.573,0.369,0.36,0.458,-0.0041,0.237,0.132,0.158,-0.0196,0.32,1.47,0.536,0.56,0.913,1.9,1.65
CGACCAAGGTCAGAGAGGTCAGTGAATGCCGAGT,6,4.97,2.61,4.23,-0.0164,4.64,3.68,4.21,1.11,2.69,2.95,3.5,0.125,-0.614,5.33,6.21,12.7,5.78,2.47,5.18
CCTTACGGGTCACGATGTTATAGCACGACGAGCG,5.82,3.85,0.154,3.42,-0.0634,5.51,6.19,5.77,3.09,4.59,3.85,4.86,0.952,0.0806,2.01,3.41,0.295,4.22,0.866,4.39
TATACAGGGTGAAAGGCCAGAGTACGAATGTCGA,0.996,0.959,-0.157,1.08,0.982,3.14,5.05,5.48,4.23,5.46,1.07,3.51,1.71,0.732,1.24,0.643,0.178,1.31,0.323,1.68
ACAGACAGGTGAGTGAAGGTAACGCAGCTGGACG,0.617,0.126,-0.468,-0.215,-0.518,0.197,0.826,0.162,-0.109,0.232,0.361,1.04,-1.24,-0.822,-0.463,-0.245,-0.327,0.359,-0.195,0.702
ATATGGAGGTTACATCCGGGTCATTCAGGCTATG,2.99,5.32,1.94,3.8,0.764,3.79,3.01,2.85,0.871,1.91,2.72,3.63,1.46,0.791,2.15,4.57,2.76,4.94,0.676,2.88
ATATGTAGGTTACATCCGGGTCATACAGGCTATG,2.09,4.15,1.41,2.85,0.809,4.64,6.34,5.27,2.96,4.81,7.27,7.54,4.07,3.35,3.84,3.46,1.19,4.26,0.627,2.41
ATCTCTAGGTAAAAGATCAGTGAATCCCGAGGAT,0.18,-0.223,0.0922,-0.31,0.167,2.45,4.48,5.32,4.13,5.66,2.47,2.26,1.02,0.762,0.847,-0.177,-0.245,0.0916,0.407,-0.0842
TCTCGCAGGACACGAAAGGTCAGAGCTCGACATC,2.57,3.8,2.98,3.17,0.477,3.71,1.25,2.76,2.41,2.44,1.62,1.4,0.807,0.509,2.57,3.87,0.38,4.53,1.07,3.95
ACTAGTTGGTCAGCTGAGGGCACACACAATTCGG,0.819,0.0659,0.172,0.183,-0.0227,0.606,0.887,0.572,0.27,0.385,0.794,1.19,-0.0581,0.654,0.538,2.26,0.211,1.13,-0.0752,1.73
CCTGCTAGGTCAATGCTCAGCTAAAGCAGCTCGC,2.82,1.9,-0.307,1.16,-0.142,2.54,1.2,1.88,-0.451,0.833,4.63,3.35,0.0583,-0.86,0.329,0.498,-0.943,1.19,-0.48,3.61
CGACCAAGGTCAATGCTAGGTCAGTGAAAGCATT,6.54,5.4,1.97,3.95,0.214,4.99,3.99,4.62,1.63,3.37,3.29,3.59,-0.925,-0.0967,4.22,4.59,0.845,5.71,0.803,5.03
TCGAGTAGGTTAGCAATGGGGCATTCAGCTTTCT,-0.119,0.188,-0.715,0.235,-0.623,0.539,-0.248,0.643,1.08,1.09,2.43,1.46,-0.902,-1.37,-0.285,-0.264,-0.747,-0.123,-0.474,0.542
TCAGACAGGTGAAGGTAATTCAGGTACGCAGTCG,1.15,1.22,-0.0461,1.11,0.0602,1.41,0.743,2.25,3.9,3.02,2.77,1.13,0.166,0.166,1.05,0.684,0.0937,1.21,0.385,1.08
ACAGACAGGTGATGAAGGAAACTCAGGCTATCAT,0.101,-0.0621,-0.0645,-0.383,-0.211,0.0161,0.66,-0.12,0.224,-0.159,-0.00583,0.186,0.678,0.42,0.36,-0.196,0.0696,0.162,0.228,0.275
ATCGAAAGGTCGAGGTGAGTATCGAGAAAGGGAA,4.43,3.37,-0.107,2.73,0.435,4.56,3.35,3.74,1.49,2.48,0.319,2.07,0.156,0.836,1.5,2.44,0.217,3.52,0.474,4.2
TGAATGAGGTTATAAGACCAGGGAACGTTGCAAA,1.42,1.55,-0.275,0.883,-0.347,2.44,1.25,1.65,0.679,1.33,1.18,1.75,0.985,0.561,0.257,0.794,-0.0148,1.33,0.0796,1.29
GGAACGAGGGCAAAGTTGACAGCATCTGTCGACG,2.02,1.27,-0.425,1.25,-0.409,4.78,8.22,7.66,7.72,8.34,4.28,4.82,1.12,0.308,0.924,1.91,0.0135,2.66,-0.5,2.65
